Measured values taken from PubChem BioAssay (NCATS).
Inconclusive results are not listed. Entries that show only a call come without a potency. The source made the active and inactive calls. Calls follow the shape of the dose curve; as a rule, active = well fitted inhibition curve with a large enough effect; inconclusive = small, poorly fitted or top-dose-only effect; inactive = flat fitted curve, though single readings scatter.

Assays:
Assay in all cases: qHTS profiling for inhibitors of Plasmodium falciparum proliferation (AID 504749); also: nearly all actives have a fitted effect of over 60% in size
Settings in all cases: P. falciparum in erythrocytes, SYBR Green DNA, 72 h; series mostly up to 28.7 µM
CP247 = test system: CP247
Summary of the method: (§1)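 Quantitative HTS: compounds pinned into medium, infected erythrocytes added (0.3% parasitemia, 2.5% hematocrit), 72 h culture at 37 C under 5% CO2. Saponin/Triton lysis with SYBR Green I, overnight RT, then fluorescence read.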

CP250 = test system: CP250
Summary of the method: as §1

CP252 = test system: CP252
Summary of the method: as §1

CP256 = test system: CP256
Summary of the method: as §1

CP260 = test system: CP260
Summary of the method: as §1

CP262 = test system: CP262
Summary of the method: as §1

CP265 = test system: CP265
Summary of the method: as §1

CP266 = test system: CP266
Summary of the method: as §1

CP268 = test system: CP268
Summary of the method: as §1

CP269 = test system: CP269
Summary of the method: as §1
Potency is read from the fitted curve at half-maximal effect.

SMILES: CCN(CC)C(=O)c1ccc(O)c(OC)c1
- Potency (CP247): inactive
- outcome (CP250): inactive
- outcome (CP252): inactive
- outcome (CP256): inactive
- outcome (CP260): inactive
- outcome (CP262): inactive
- Potency (CP265): inactive
- outcome (CP266): inactive
- outcome (CP268): inactive
- outcome (CP269): inactive

SMILES: Cc1cnc(C(=O)O)c[n+]1[O-]
- Potency (CP247): inactive
- outcome (CP250): inactive
- outcome (CP252): inactive
- outcome (CP256): inactive
- outcome (CP262): inactive
- Potency (CP265): inactive
- outcome (CP268): inactive
- outcome (CP269): inactive

SMILES: CCN(CC)CCOC(=O)c1ccc(N)cc1
- Potency (CP247): inactive
- outcome (CP250): inactive
- outcome (CP252): inactive
- outcome (CP256): inactive
- outcome (CP260): inactive
- outcome (CP262): inactive
- Potency (CP265): inactive
- outcome (CP266): inactive
- outcome (CP268): inactive
- outcome (CP269): inactive

SMILES: Cc1cccc(C)c1OCC(C)N (stereo unspecified)
- Potency (CP247): inactive
- outcome (CP250): inactive
- outcome (CP252): inactive
- outcome (CP256): inactive
- outcome (CP260): inactive
- outcome (CP262): inactive

SMILES: NC(N)=Nc1nc(CSCC/C(N)=N/S(N)(=O)=O)cs1
- Potency (CP247): inactive
- outcome (CP250): inactive
- outcome (CP252): inactive
- outcome (CP256): inactive
- outcome (CP260): inactive
- outcome (CP262): inactive
- Potency (CP265): inactive
- outcome (CP266): inactive
- outcome (CP268): inactive
- outcome (CP269): inactive

SMILES: O=C(NCCN1CCOCC1)c1ccc(Cl)cc1
- Potency (CP247): inactive
- outcome (CP250): inactive
- outcome (CP252): inactive
- outcome (CP256): inactive
- outcome (CP260): inactive
- outcome (CP262): inactive
- Potency (CP265): inactive
- outcome (CP266): inactive
- outcome (CP268): inactive
- outcome (CP269): inactive

SMILES: CC/C(=C(\c1ccccc1)c1ccc(OCCN(C)C)cc1)c1ccccc1
- outcome (CP262): inactive
- outcome (CP266): inactive

SMILES: O=C1NC(=O)C(c2ccccc2)(c2ccccc2)N1
- Potency (CP247): inactive
- outcome (CP250): inactive
- outcome (CP252): inactive
- outcome (CP256): inactive
- outcome (CP260): inactive
- outcome (CP262): inactive
- Potency (CP265): inactive
- outcome (CP266): inactive
- outcome (CP268): inactive
- outcome (CP269): inactive

SMILES: CCN(CC)CCNC(=O)c1ccc(N)cc1
- Potency (CP247): inactive
- outcome (CP250): inactive
- outcome (CP252): inactive
- outcome (CP256): inactive
- outcome (CP260): inactive
- outcome (CP262): inactive
- Potency (CP265): inactive
- outcome (CP266): inactive
- outcome (CP268): inactive
- outcome (CP269): inactive

SMILES: CN(C)CCC(c1ccccc1)c1ccccn1 (stereo unspecified)
- Potency (CP247): inactive
- outcome (CP250): inactive
- outcome (CP252): inactive
- outcome (CP256): inactive
- outcome (CP260): inactive
- outcome (CP262): inactive
- Potency (CP265): 12.6 µM (active)
- outcome (CP266): inactive

SMILES: Clc1ccc(Cn2c(CN3CCCC3)nc3ccccc32)cc1
- Potency (CP247): inactive
- outcome (CP250): inactive
- outcome (CP252): inactive
- outcome (CP256): inactive
- outcome (CP262): inactive
- Potency (CP265): inactive
- outcome (CP266): inactive
- outcome (CP268): inactive
- outcome (CP269): inactive

SMILES: O=C1Nc2ccc(Cl)cc2C(C#CC2CC2)(C(F)(F)F)O1 (stereo unspecified)
- Potency (CP247): inactive
- outcome (CP250): inactive
- outcome (CP252): inactive
- outcome (CP256): inactive
- outcome (CP260): inactive
- outcome (CP262): inactive
- Potency (CP265): inactive
- outcome (CP268): inactive
- outcome (CP269): inactive

SMILES: O=C(O)Cc1cccc2ccccc12
- Potency (CP247): inactive
- outcome (CP250): inactive
- outcome (CP252): inactive
- outcome (CP256): inactive
- outcome (CP260): inactive
- outcome (CP262): inactive
- Potency (CP265): inactive
- outcome (CP266): inactive
- outcome (CP268): inactive
- outcome (CP269): inactive

SMILES: CCCNC(=O)NS(=O)(=O)c1ccc(Cl)cc1
- Potency (CP247): inactive
- outcome (CP250): inactive
- outcome (CP252): inactive
- outcome (CP256): inactive
- outcome (CP260): inactive
- outcome (CP262): inactive
- Potency (CP265): inactive
- outcome (CP266): inactive
- outcome (CP268): inactive
- outcome (CP269): inactive

SMILES: CCN1CCC[C@H]1CNC(=O)c1cc(S(N)(=O)=O)ccc1OC
- Potency (CP247): inactive
- outcome (CP250): inactive
- outcome (CP252): inactive
- outcome (CP256): inactive
- outcome (CP260): inactive
- outcome (CP262): inactive
- Potency (CP265): inactive
- outcome (CP266): inactive
- outcome (CP268): inactive
- outcome (CP269): inactive

SMILES: O=C(O)c1c(Cl)c(Cl)c(Cl)c(Cl)c1-c1c2cc(I)c(=O)c(I)c-2oc2c(I)c(O)c(I)cc12
- Potency (CP247): inactive
- outcome (CP250): inactive
- outcome (CP252): inactive
- outcome (CP256): inactive
- outcome (CP260): inactive
- outcome (CP262): inactive
- Potency (CP265): inactive
- outcome (CP266): inactive
- outcome (CP268): inactive
- outcome (CP269): inactive

SMILES: CCCCCN(C)CCC(O)(P(=O)(O)O)P(=O)(O)O
- Potency (CP247): inactive
- outcome (CP250): inactive
- outcome (CP252): inactive
- outcome (CP256): inactive
- outcome (CP260): inactive
- outcome (CP262): inactive
- Potency (CP265): inactive
- outcome (CP266): inactive
- outcome (CP268): inactive
- outcome (CP269): inactive

SMILES: CC1(C)O[C@H]2C[C@@H]3[C@H]4CCC5=CC(=O)C=C[C@]5(C)[C@@]4(F)[C@@H](O)C[C@]3(C)[C@]2(C(=O)CO)O1
- Potency (CP247): inactive
- outcome (CP250): inactive
- outcome (CP252): inactive
- outcome (CP256): inactive
- outcome (CP260): inactive
- outcome (CP262): inactive
- Potency (CP265): inactive
- outcome (CP268): inactive
- outcome (CP269): inactive

SMILES: C[N+](C)(C)CCCCCC[N+](C)(C)C
- Potency (CP247): inactive
- outcome (CP250): inactive
- outcome (CP252): inactive
- outcome (CP256): inactive
- outcome (CP260): inactive
- outcome (CP262): inactive
- Potency (CP265): inactive
- outcome (CP266): inactive
- outcome (CP268): inactive
- outcome (CP269): inactive

SMILES: COc1ccccc1N1CCN(CCCNc2cc(=O)n(C)c(=O)n2C)CC1
- Potency (CP247): inactive
- outcome (CP250): inactive
- outcome (CP252): inactive
- outcome (CP256): inactive
- outcome (CP260): inactive
- outcome (CP262): inactive
- Potency (CP265): inactive
- outcome (CP266): inactive
- outcome (CP268): inactive
- outcome (CP269): inactive

SMILES: CCOC(=O)O[C@]1(C(=O)OCCl)CC[C@@H]2[C@H]3CCC4=CC(=O)C=C[C@]4(C)[C@@H]3[C@@H](O)C[C@@]21C
- Potency (CP247): inactive
- outcome (CP250): inactive
- outcome (CP252): inactive
- outcome (CP256): inactive
- outcome (CP260): inactive
- outcome (CP262): inactive
- Potency (CP265): inactive
- outcome (CP268): inactive
- outcome (CP269): inactive

SMILES: CC(=O)N[C@@H](CS)C(=O)O
- Potency (CP247): inactive
- outcome (CP250): inactive
- outcome (CP252): inactive
- outcome (CP256): inactive
- outcome (CP260): inactive
- outcome (CP262): inactive
- Potency (CP265): inactive
- outcome (CP266): inactive
- outcome (CP268): inactive
- outcome (CP269): inactive

SMILES: CC1=C(/C=C/C(C)=C/C=C/C(C)=C/C(=O)Nc2ccc(O)cc2)C(C)(C)CCC1
- Potency (CP247): 7.94 µM (active)
- outcome (CP256): inactive

SMILES: CC(=O)CCCCn1c(=O)c2c(ncn2C)n(C)c1=O
- Potency (CP247): inactive
- outcome (CP250): inactive
- outcome (CP252): inactive
- outcome (CP256): inactive
- outcome (CP260): inactive
- outcome (CP262): inactive
- Potency (CP265): inactive
- outcome (CP266): inactive
- outcome (CP268): inactive
- outcome (CP269): inactive

SMILES: CC(=O)c1ccc(S(=O)(=O)NC(=O)NC2CCCCC2)cc1
- Potency (CP247): inactive
- outcome (CP250): inactive
- outcome (CP252): inactive
- outcome (CP256): inactive
- outcome (CP260): inactive
- outcome (CP262): inactive
- Potency (CP265): inactive
- outcome (CP266): inactive
- outcome (CP268): inactive
- outcome (CP269): inactive

SMILES: O=c1[nH]cnc2c1ncn2[C@H]1CC[C@@H](CO)O1
- Potency (CP247): inactive
- outcome (CP250): inactive
- outcome (CP252): inactive
- outcome (CP256): inactive
- outcome (CP262): inactive
- outcome (CP266): inactive
- outcome (CP268): inactive
- outcome (CP269): inactive

SMILES: NCCS
- Potency (CP247): inactive
- outcome (CP250): inactive
- outcome (CP252): inactive
- outcome (CP256): inactive
- outcome (CP260): inactive
- outcome (CP262): inactive
- Potency (CP265): inactive
- outcome (CP266): inactive
- outcome (CP268): inactive
- outcome (CP269): inactive

SMILES: CC(=O)O[C@]1(C(C)=O)CC[C@H]2[C@@H]3C=C(Cl)C4=CC(=O)[C@@H]5C[C@@H]5[C@]4(C)[C@H]3CC[C@@]21C
- Potency (CP247): inactive
- outcome (CP250): inactive
- outcome (CP252): inactive
- Potency (CP265): inactive

SMILES: C[C@@H](O)[C@H]1C(=O)N2C(C(=O)O)=C(S[C@@H]3CN[C@H](C(=O)N(C)C)C3)[C@H](C)[C@H]12
- Potency (CP247): inactive
- outcome (CP250): inactive
- outcome (CP252): inactive
- outcome (CP256): inactive
- outcome (CP260): inactive
- outcome (CP262): inactive
- Potency (CP265): inactive
- outcome (CP266): inactive
- outcome (CP268): inactive
- outcome (CP269): inactive

SMILES: COc1ccc(Cc2nccc3cc(OC)c(OC)cc23)cc1OC
- outcome (CP250): inactive
- outcome (CP252): inactive
- outcome (CP256): inactive
- outcome (CP260): inactive
- outcome (CP262): inactive
- Potency (CP265): inactive
- outcome (CP266): inactive
- outcome (CP268): inactive
- outcome (CP269): inactive

SMILES: O=C(O)c1cc(-c2ccccc2)nc2ccccc12
- Potency (CP247): inactive
- outcome (CP250): inactive
- outcome (CP252): inactive
- outcome (CP256): inactive
- outcome (CP260): inactive
- outcome (CP262): inactive
- Potency (CP265): inactive
- outcome (CP268): inactive
- outcome (CP269): inactive

SMILES: O=C1NCC2(CCN(CCc3ccccc3)CC2)O1
- Potency (CP247): inactive
- outcome (CP250): inactive
- outcome (CP252): inactive
- outcome (CP256): inactive
- outcome (CP262): inactive
- Potency (CP265): inactive
- outcome (CP266): inactive
- outcome (CP268): inactive
- outcome (CP269): inactive
